Results on eight compounds are retold here after PubChem BioAssay (NCI).

Some test systems named below: NCI-H23 lung; NCI-H226 lung; HOP-62 NSCLC; NCI-H460 lung; HOP-92 NSCLC; NCI-H522 lung; A549/ATCC NSCLC; 786-0 renal; COLO 205 colon; DU-145 prostate; K-562 leukemia; MALME-3M melanoma; MDA-MB-231 breast; RXF 393 renal; SF-268 CNS; SF-295 CNS; SF-539 CNS; UACC-257 melanoma; M14 melanoma.
Common to all, as to assay: NCI-60 one-dose screen, 48 h (100 = growth as untreated, 0 = no growth, -100 = all killed)
Holding throughout (details): 10 µM unless noted

Each structure is given as a SMILES string. Compounds without any hit were thinned out: in the full panel of roughly 83,000, 20% have a hit.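 How to read the values: 0–100, growth inhibition (40 = 60% inhibited); 0, no net growth; -100 to 0, cell death (-40 = 40% of starting cells died; -100 = all dead).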 Unmarked numbers belong to inactive results. The source made the active and inactive calls. Rule for the calls: active = growth percent below 10; inactive = the rest.

Regarding `O=S(=O)(NCCCNc1nccc(-c2[nH]c(-c3ccccc3)nc2-c2ccc(F)c(O)c2)n1)c1cccc2ccccc12`, the growth is 64.9% in the assay on NCI-H23 lung; 68% with NCI-H226 lung; 76.8% with HOP-62 NSCLC; 35.5% in the assay with NCI-H460 lung; 32.6% in the assay on HOP-92 NSCLC; 64% in the assay with NCI-H522 lung. The growth in the assay on A549/ATCC NSCLC was 52.4%; in the assay with 786-0 renal it was 59.8%; in the assay on COLO 205 colon, 111%; with DU-145 prostate, 61.5%; in the assay on K-562 leukemia, 23.3%; in the assay on MALME-3M melanoma it was 32.8%. For the same compound, the growth with MDA-MB-231 breast was 77.2%; in the assay on RXF 393 renal, 75.4%; in the assay on SF-268 CNS, 75.3%; with SF-295 CNS, 45.7%; in the assay on SF-539 CNS it was 93.7%; in the assay with UACC-257 melanoma, 44.1%. For the same compound, in the assay on M14 melanoma, the growth is 29.4%.

As for `Clc1ccc(CSc2nnc(-c3ccc(Cl)cc3)n2-c2ccccc2)cc1`, the growth in the assay on NCI-H23 lung was 79.8%; with NCI-H226 lung, 46.1%; in the assay with HOP-62 NSCLC, 92.4%; in the assay on NCI-H460 lung it was 85.8%; in the assay on HOP-92 NSCLC, 89.5%; with NCI-H522 lung, 70.1%. For the same compound, the growth with A549/ATCC NSCLC was 80.3%; in the assay with 786-0 renal, 59.7%; with COLO 205 colon it was 122%; in the assay with DU-145 prostate, 95.8%; in the assay with K-562 leukemia it was 91.3%; with MALME-3M melanoma it was 86.3%. The growth is 77.7% in the assay on MDA-MB-231 breast; 57.1% in the assay with RXF 393 renal; 70.2% in the assay on SF-268 CNS; 78.4% in the assay on SF-295 CNS; 65.1% in the assay with SF-539 CNS; 87.6% in the assay on UACC-257 melanoma. For the same compound, the growth with M14 melanoma was 85.4%.

On to `COc1ccc2[nH]cc(-c3nn4cc(-c5ccncc5)nc4s3)c2c1`, for which the growth is 70.2% with NCI-H23 lung; 76.5% in the assay on NCI-H226 lung; 69.9% in the assay with HOP-62 NSCLC; 51.3% in the assay with NCI-H460 lung; 28.9% in the assay on HOP-92 NSCLC; 74.6% in the assay on A549/ATCC NSCLC. The growth with 786-0 renal was 79.8%; in the assay on DU-145 prostate, 88.8%; in the assay with K-562 leukemia, 28.5%; with MALME-3M melanoma, 86.3%; in the assay with MDA-MB-231 breast, 82.3%; in the assay with RXF 393 renal, 96%. The growth is 86.9% with SF-268 CNS; 62.8% in the assay on SF-295 CNS; 88.3% with SF-539 CNS; 109% in the assay with UACC-257 melanoma; 82.8% in the assay with M14 melanoma.

With `CC1(C)C=Cc2cc(/C(N)=N/C(N)=N/c3nc4ccccc4s3)ccc2O1`, the growth with NCI-H23 lung was 58.3%; with NCI-H226 lung it was 5.64% (active); in the assay on HOP-62 NSCLC, 5.82% (active); in the assay on NCI-H460 lung, 52.3%; with HOP-92 NSCLC, 94.2%; in the assay on NCI-H522 lung it was 91.2%. In addition, the growth in the assay with A549/ATCC NSCLC was 67%; in the assay on 786-0 renal, 113%; in the assay with COLO 205 colon, 102%; with DU-145 prostate it was 94.9%; with K-562 leukemia, 57.6%; with MALME-3M melanoma, 104%. Further, the growth in the assay on MDA-MB-231 breast was 77.5%; with RXF 393 renal, 103%; with SF-268 CNS it was 93.2%; with SF-295 CNS it was 81.6%; with SF-539 CNS, 97.3%; in the assay with UACC-257 melanoma it was 104%. For the same compound, in the assay on M14 melanoma, the growth was 103%.

Regarding `Brc1cccc(-c2cc(-c3cnc4c(c3)OCCO4)n[nH]2)c1`, the growth was 52.4% in the assay with NCI-H23 lung; 65.6% in the assay with NCI-H226 lung; 65% in the assay with HOP-62 NSCLC; 17.4% in the assay with NCI-H460 lung; 101% in the assay on HOP-92 NSCLC; 19.6% in the assay with NCI-H522 lung. Besides, the growth in the assay on A549/ATCC NSCLC is 36.8%; in the assay with 786-0 renal, 79%; with COLO 205 colon, 34.9%; in the assay with DU-145 prostate, 70.4%; in the assay on K-562 leukemia it was 16.6%; with MALME-3M melanoma, 37%. In addition, the growth in the assay on MDA-MB-231 breast is 68.8%; in the assay on RXF 393 renal, 47.9%; in the assay on SF-268 CNS, 76.5%; with SF-295 CNS, 51.5%; in the assay with SF-539 CNS, 47.6%; in the assay on UACC-257 melanoma it was 73.2%. The growth in the assay with M14 melanoma was 27.1%.

In the case of `CC(=O)OC[C@@]12Oc3c(cccc3-c3ccc(O)c4c3O[C@]3(COC(C)=O)C(=C4O)C(=O)C[C@H](C)[C@@H]3OC(C)=O)C(O)=C1C(=O)C[C@H](C)[C@@H]2OC(C)=O`, the growth with NCI-H23 lung was 2.54% (active); in the assay on NCI-H226 lung it was 25.9%; in the assay with HOP-62 NSCLC it was 8.14% (active); in the assay with NCI-H460 lung it was 10.3%; in the assay on HOP-92 NSCLC it was -25.2% (active); in the assay with NCI-H522 lung, -7.22% (active). Also, the growth was 19.4% in the assay on A549/ATCC NSCLC; 27.7% in the assay on 786-0 renal; -3.3% (active) in the assay with COLO 205 colon; 20.7% in the assay with DU-145 prostate; 11.6% in the assay with K-562 leukemia; -15.5% (active) in the assay on MALME-3M melanoma. Further, the growth in the assay with MDA-MB-231 breast was 5.9% (active); in the assay with RXF 393 renal, 11.9%; in the assay on SF-268 CNS, 17.2%; in the assay on SF-295 CNS it was -21.9% (active); with SF-539 CNS it was 18.4%; in the assay with UACC-257 melanoma, -8.95% (active). For the same compound, the growth in the assay with M14 melanoma was 21.8%.

Turning to `Cc1ccc2c(n1)C(=O)C(Cl)=C(Nc1cccc(C)c1C)C2=O`, the growth with NCI-H23 lung is -10.6% (active); with NCI-H226 lung it was 18.7%; with HOP-62 NSCLC, -0.0437% (active); with NCI-H460 lung, 36.8%; in the assay with HOP-92 NSCLC, -1.44% (active); in the assay on NCI-H522 lung, -37.5% (active). Further, the growth in the assay with A549/ATCC NSCLC was 41.5%; with 786-0 renal it was 21.9%; in the assay on COLO 205 colon, 87.7%; in the assay on DU-145 prostate, -11% (active); in the assay on K-562 leukemia, -2.38% (active); in the assay with MALME-3M melanoma, -5.61% (active). Further, the growth with MDA-MB-231 breast was -1.12% (active); in the assay on RXF 393 renal it was 7.14% (active); in the assay on SF-268 CNS, 2.79% (active); in the assay with SF-295 CNS it was -52.6% (active); with SF-539 CNS, -55.9% (active); with UACC-257 melanoma, -77.5% (active). Moreover, the growth in the assay on M14 melanoma is -29.2% (active).

Regarding `CC(Nc1c(C#N)cnc2ccc(-c3cncc(-c4n[nH]c(=O)o4)c3)cc12)c1ccccc1` (stereo not given), the growth in the assay on NCI-H23 lung is 17.4%; in the assay with NCI-H226 lung it was 2.2% (active); with HOP-62 NSCLC, 8.5% (active); with NCI-H460 lung, 11.1%; with HOP-92 NSCLC it was -20.9% (active); in the assay with NCI-H522 lung, -20% (active). Also, the growth in the assay on A549/ATCC NSCLC was 17.7%; in the assay with 786-0 renal, 9.83% (active); with COLO 205 colon it was -6.04% (active); in the assay with DU-145 prostate it was 8.39% (active); in the assay with K-562 leukemia it was 28.5%; with MALME-3M melanoma, -8.08% (active). The growth in the assay on MDA-MB-231 breast is 17.2%; in the assay on RXF 393 renal, -24% (active); with SF-268 CNS, 12.2%; with SF-295 CNS, -7.24% (active); with SF-539 CNS it was -12.8% (active); in the assay with UACC-257 melanoma, 34.2%. Further, the growth with M14 melanoma is 18.7%.
